# KB-V1 MDR tox: KB-V1 MDR subline cytotoxicity; KB-V1 MDR cells viability, CellTiter-Glo, 72 h; Potency, µM (highest dose often 46.1 µM), usual class: cytotoxic; 400,000 tested, 3.4% active; further: nearly all actives have a fitted effect of over 60% in size
#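 Drug-selected KB-V1 cells, grown in DMEM lacking phenol red with 10% FBS, receive compound titrations; after three days at 37 degrees C, surviving cell ATP is quantified by CellTiter-Glo luminescence and responses normalized and curve-fitted.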
# HT1080-NT tox: kills 2HG-producing HT-1080-NT fibrosarcoma cells; HT-1080-NT fibrosarcoma viability, CellTiter-Glo ATP luminescence, 48 h; Potency, µM (doses to about 46.1 µM), for inactives: top-dose activity, negative = less viability, hits mostly cytotoxic; 360,000 tested, 1.6% active;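 further: NT is the 2HG producing partner of a matched IDH1 knockdown line; 0% = DMSO-treated cells and -100% = media-only wells without cells; nearly all actives have a fitted effect of over 55% in size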
#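 Read-out is CellTiter-Glo luminescence after 10 minutes at room temperature, following 48 hours' compound treatment of HT-1080-NT cells (750 cells/well, RPMI, 5% FBS, 37 degrees C).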
# HT1080 IDH1KD tx: toxicity to HT-1080 IDH1 knockdown cells (counter line); HT-1080 IDH1 knockdown viability, ATP luminescence, 48 h; 360,000 tested, 2% active; Potency, µM (series often up to 46.1 µM), for the others: top-dose activity, negative = toxicity, actives largely listed as cytotoxic;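 further: 0% = DMSO wells and -100% = cell-free medium wells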
#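 After a 2 h attachment period, IDH1KD HT-1080 cells took pin-transferred compound for 48 h at 37 °C; ATP-based luminescence after 10 min room-temperature reagent incubation reported viability.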
# KB-3-1 cytotox: KB-3-1 parental cell cytotoxicity; AID 1347075; 400,000 tested, 1.4% active; Potency, µM (highest dose often 46.1 µM), hits mostly cytotoxic; KB-3-1 viability, CellTiter-Glo ATP luminescence, 72 h; further: nearly all actives have a fitted effect of over 60% in size
#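 KB-3-1 parental drug-naive adenocarcinoma cells in DMEM/10% FBS, incubated 72 h at 37 C with pin-transferred compounds across a concentration series. Viability by CellTiter-Glo luminescence; concentration-response curves fitted after normalization.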
# An asterisk follows results filed as active; i = inactive; u = inconclusive; x = not tested or not shown; ! = a repeat was not active; [ ] = dose if it differs, or a comment. Hits are enriched below; roughly 5.7% of the tested compounds scored in any of these assays. The call rests on the fitted dose curve; in most records, active means well fitted curve in the direction sought with a large enough effect; inconclusive means small, poorly fitted or top-dose-only effect, or another doubt; inactive means no such curve, though single readings can be large; an effect the other way counts as inactive or inconclusive. Unless noted, on the % scale 0 is the no-effect control and ±100 the full control effect; potency means the concentration at half of the fitted maximal effect.
SMILES,KB-V1 MDR tox,HT1080-NT tox,HT1080 IDH1KD tx,KB-3-1 cytotox
CCOc1ccc(NC(=S)N2CCN(CCN3C(=O)c4cccc5cccc(c45)C3=O)CC2)cc1,i,24%,11%,i
CN1CCN(c2cccc(Nc3nn4c(=O)c5ccc(C(F)(F)F)cc5nc4s3)c2)CC1,i,x,x,i
CN(N=O)c1ccc(/C=C2\C=Cc3ccccc32)cc1,i,x,x,u
CSc1nnc2c3ccccc3n(Cc3ccccc3)c2n1,i,-2%,-3%[9.24 µM],i
Cc1csc(NC(=O)c2ccc(OCC3CCCO3)cc2)n1 (stereo not drawn),13µM*,-15%,0%,i
CCN1CCN(c2cc(C)c3cc(NC(=S)N4CCCC(C)C4)ccc3n2)CC1 (stereo not drawn),u,u,16µM*,u
COc1ccc(N2CCN(C(=O)C3CCC(Cn4c(=S)[nH]c5ccccc5c4=O)CC3)CC2)cc1 (stereo not drawn),2.9µM*,11%,-2%,18µM*
CCCCC(CC)CNC(=O)CN(C)S(=O)(=O)c1ccc2c(c1)c(=O)n(C)c(=O)n2C (stereo not drawn),i,x,x,i
CCCCN(CCCC)C(=O)CN(C)S(=O)(=O)c1ccc2c(c1)n(C)c(=O)c(=O)n2C,12µM*,8%,10%,i
CCCCOc1ccccc1C1CC(=O)Nc2cc(OC)c(OC)cc21 (stereo not drawn),i,x,x,i
Clc1cccc(/C=N/Nc2ncnc3ccccc23)c1,i,-4%,-12%,i
COc1cc(/C=N/N(c2ccccc2)c2ccccc2)ccc1O,i,18µM*,16µM*,u
CC(=O)c1c(C)oc2ccc(N(C(C)=O)S(=O)(=O)c3cccc4cccnc34)cc12,u,u,26µM*,u
COc1ccc(S(=O)(=O)N2CCCC2CNC(=O)C(=O)NCCc2ccccc2)cc1 (stereo not drawn),4.6µM*,u,18µM*,8.2µM*
N#C/C(=C/c1ccc(N2CCCCC2)cc1)c1cccc(F)c1,u,-2%,-3%,i
Cc1ccc2cccc(Oc3ccc([N+](=O)[O-])cc3[N+](=O)[O-])c2n1,u,0%,0%,i
O=C(NCCc1ccc(Cl)cc1)c1cccn1-c1nnc(N2CCCC2)s1,i,x,x,i
COC(=O)c1ccccc1COc1cccn2c(N(C)CC3CC3)c(C)nc12,15µM*,u,u,u
COc1ccc(S(=O)(=O)N2CCN(c3nc(-c4ccccc4)nc4ccccc34)CC2)cc1,i,x,x,i
N#CC1=C(N)N(c2cccc(Cl)c2)C2=C(C(=O)CCC2)C1c1cc(CN2CCOCC2)cs1 (stereo not drawn),i,x,x,i
CCc1cccc(NC(=O)c2cnc(SC)nc2-c2ccccc2)c1,i,x,x,u
CN1C2CCC1/C(=C\c1ccccc1)C(=O)/C2=C\c1ccccc1,i,u,u,7.3µM*
Cc1ccccc1-n1ncc2c(SCC(=O)NCc3cccs3)ncnc21,7.3µM*,u,21µM*,5.2µM*
Cc1ccc(C)c(S(=O)(=O)N2CCCCC2CCNC(=O)C(=O)NCc2cccnc2)c1 (stereo not drawn),u,-3%,-16%,i
CCN(CC(=O)Nc1c(F)cccc1F)C(=O)c1cccc(S(=O)(=O)N2CCCc3ccccc32)c1,i,-5%,-12%,u
SMILES,KB-V1 MDR tox,HT1080-NT tox,HT1080 IDH1KD tx,KB-3-1 cytotox
CN(C)CCNC(=O)c1cccc(-c2cnc3c(NC=O)cc(-c4ccccc4F)cn23)c1,i,u,u,i
COc1ccc(N(C)C(=S)Nc2ccc3nc(C)c(C)nc3c2)cc1,13µM*,9%,26%,i
O=C(NNC(=O)c1cc(-c2ccc(Cl)cc2Cl)nc2ccccc12)Nc1ccccc1,23µM*,u,u,u
CSc1ccc(/C=C2\C=Cc3ccc([N+](=O)[O-])cc32)cc1,u,x,x,i
O=C(NCCN1CCCCC1)c1ccc(Cn2c(SCc3ccc(F)cc3)nc3cccnc32)cc1,i,x,x,i
CCOC(=O)c1ccc(NC(=O)CN(Cc2ccc(C)cc2)S(=O)(=O)c2ccc(C)cc2)cc1,i,x,x,i
CCOC(=O)C1(CCOc2ccccc2)CCN(Cc2cc(OC)c3c(c2)OCO3)CC1,i,18µM*,18µM*,u
O=C(CSc1nnc2scc(-c3ccc(Cl)cc3)n12)Nc1ccccc1F,i,x,x,i
CC(=O)c1c(C)oc2ccc(N(C(=O)c3ccncc3)S(=O)(=O)c3ccccc3)cc12,u,-4%,-13%,i
COc1cc(Nc2ncc3c(n2)CCN(Cc2ccc(OC(C)C)c(OC)c2)C3)cc(OC)c1,i,x,x,i
O=C(CCCc1nc(-c2ccc(Cl)cc2)no1)NC1CCCCC1,12µM*,8%,12%,u
CC1CCc2cc(F)ccc2N1C(=O)CCC(=O)O (stereo not drawn),i,13%,9%,i
CCCN1C(=O)C2(c3ccccc31)c1c(oc3ccc(F)cc3c1=O)C(=O)N2CCCOC(C)C (stereo not drawn),i,x,x,i
Cc1ccc(-c2nc(N=Nc3ccc(O)cc3)n[nH]2)cc1,13µM*,12%,-15%,i
Cc1ccc(C)c(S(=O)(=O)Nc2ccc3[nH]c(=O)[nH]c3c2)c1,i,2%,-17%,i
O=C(C[n+]1cc(-c2ccccc2)n2c1CCC2)N1c2ccccc2Sc2ccccc21,i,1%,-23%,6.5µM*
O=C(NCCCN1CCN(c2ccccc2)CC1)c1cc2c(s1)-c1ccccc1OC2,i,x,x,i
COc1ccccc1-c1nnc(SCC(=O)NCc2c(C)c(Cl)cc(C(C)C)c2O)o1,u,u,16µM*,i
O=C(C(=O)c1cc(Br)ccc1O)c1cc(Br)ccc1O,u,3.7µM*,2.9µM*,23µM*
O=C(/C=C/c1ccc2c(c1)OCO2)c1ccccn1,i,26µM*,u,u
COc1ccccc1NS(=O)(=O)c1ccc(NC(=O)Cc2cccs2)cc1,21µM*,-7%,-8%,i
CCCOc1ccc(CCCN=C(N)N)cc1Cl,i,u,21µM*,21µM*
COc1cccc2c1C(=O)c1c(O)c3c(c(O)c1C2=O)C[C@@](O)(C(=O)CO)C[C@@H]3O[C@H]1C[C@H](N)[C@H](O)[C@H](C)O1,x,9.2µM*,0.33µM*,u
COc1ccc(NC(=O)c2cccc(S(=O)(=O)Nc3ccc(Br)cc3)c2)cn1,u,u,u,12µM*
CC(=O)c1c(O)cc(O)cc1CC(=O)O,i,1%,-3%,i
CCn1c(CN2CCCCC2)nc2cc(NC(=O)COc3ccccc3C(C)(C)C)ccc21,i,x,x,i

# Screening results (PubChem BioAssay)
